Several values for one entry are separate records, joined by “and”; a condition that tells them apart may be missing. Equal values may be shown once. Results filed as inconclusive are left out. Unmarked numbers belong to inactive results. Unless noted, calls come from the whole dose curve; as a rule, active = well fitted curve in either direction with a large enough effect (not every such curve was filed as active); inconclusive = small, poorly fitted or top-dose-only effect, or another doubt; inactive = flat fitted curve, though single readings scatter.
Experiment: Cell Viability - BJ (AID 421; calls by dose curve;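 note: potency is the fitted concentration of half-maximal effect; cells exposed to compound for 40 hours at 37 °C before readout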)
Conditions: BJ fibroblast viability, qHTS
Method in brief: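 Quantitative HTS: ATP depletion in BJ cells after 40 hr compound exposure in complete culture medium, detected with CellTiter-Glo; AC50 from standard Hill fits.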

Structure (SMILES)	Potency [µM]
C=C(C)[C@H]1CC=C(C)C(=O)C1	> 92
C=CC(C)(O)CCC=C(C)C (stereo not given)	> 92
COS(C)(=O)=O	> 92

Experiment: Cell Viability - Jurkat (AID 426;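 active = dose-dependent loss of cell ATP signal giving a full or clear fitted curve, ranked by lower potency value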;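 note: potency is the fitted concentration of half-maximal effect; cells exposed to compound for 40 hours at 37 °C before ATP read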)
Conditions: qHTS
Description: NIH Chemical Genomics Center [NCGC]
NIH Molecular Libraries Screening Centers Network [MLSCN]
National Institutes of Environmental Health Sciences [NIEHS]
National Toxicology Program [NTP]
We have developed a 1536-well cell-based assay for quantitative high throughput screening (qHTS) against a number of cell lines to determine in vitro cytotoxicity of small molecules. This particular assay uses the Jurkat cell line (Clone E6-1) which is derived from the human T cell leukemia.
NCGC Assay Protocol Summary:
The CellTiter-Glo luminescent cell viability assay (Promega) is a homogeneous method to measure the number of viable cells in culture. The end point readout of this assay is based on quantitation of intracellular ATP, an indicator of metabolic activity, using the luciferase reaction. Luciferase catalyzes the oxidation of beetle Luciferin to oxyluciferin and light in the presence of ATP. The luminescent signal is proportional to amount of ATP present.
Using the CellTiter-Glo luminescent cell viability assay, the amount of cellular ATP was measured in the Jurkat cell line with complete culture medium following compound treatment for 40 hours. The assay was performed in opaque white Kalypsys 1536-well plates. In the screen, tamoxifen and doxorubicin were used as positive controls. Library compounds were measured for their ability to cause acute toxicity in the cell line, as reflected by a decrease in intracellular ATP levels, in a concentration-dependent manner. […] AC50 values were determined from concentration-response data modeled with the standard Hill equation.
qHTS protocol for CellTiter Glo Jurkat cellular assay
[Step] [Parameter] [Value] [Description]
1. Reagent; 5 uL; 5000 Jurkat cells/well
3. Controls; 23 nL; Tamoxifen 0.34 uM to 100 uM & Doxorubicin 0.02 nM to 100 uM
4. Time; 40 hr; 37 °C incubation
5. Reagent; 5 uL; CellTiter Glo reagent
6. Time; 20 min; Room Temperature
7. Detection; Luminescence; Viewlux plate reader
Keywords: cell viability, cytotoxicity, Jurkat cell line, luminescence, NTPHTS, NTPHTS_NCGC, NIEHS, EPA, DSSTox, MLSMR, MLSCN, NIH Roadmap, qHTS, NCGC

Structure (SMILES)	Potency [µM]
C=C(C)[C@H]1CC=C(C)C(=O)C1	> 92
C=CC(C)(O)CCC=C(C)C (stereo not given)	> 92
COS(C)(=O)=O	> 92

Experiment: Cell Viability - Hek293 (AID 427;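 active = compounds whose dose-response curve shows a full or clear partial loss of cell viability, called from curve shape rather than a numeric limit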;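 note: potency is the fitted concentration of half-maximal effect; cells exposed to compound for 40 hours at 37 °C before reading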)
Conditions: qHTS
Method in brief: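 AC50 values derive from Hill-modelled concentration-response of ATP-based luminescence, normalized between DMSO-only and 100 uM tamoxifen controls. Cells were exposed in complete culture medium for 40 hr at 37 °C before detection.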

Structure (SMILES)	Potency [µM]
C=C(C)[C@H]1CC=C(C)C(=O)C1	> 92
C=CC(C)(O)CCC=C(C)C (stereo not given)	> 92
COS(C)(=O)=O	> 92

Experiment: Cell Viability - HepG2 (AID 433; calls by dose curve;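 note: potency is the fitted concentration of half-maximal effect; potency for ATP loss meaning cytotoxicity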)
Conditions: qHTS
Method in brief: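 Cytotoxicity read as ATP loss (CellTiter-Glo luminescence) after 40 hr compound exposure of HepG2, 1500 cells/well, 37 °C. AC50 by Hill equation; 0% set by DMSO, 100% inhibition by 100 uM tamoxifen.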

Structure (SMILES)	Potency [µM]
C=C(C)[C@H]1CC=C(C)C(=O)C1	> 92
C=CC(C)(O)CCC=C(C)C (stereo not given)	> 92
COS(C)(=O)=O	> 92

Experiment: Cell Viability - MRC5 (AID 434; calls by dose curve;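 note: potency is the fitted concentration of half-maximal effect; cells exposed to compound for 40 hours at 37 °C; potency reflects cytotoxicity seen as loss of intracellular ATP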)
Conditions: MRC5 lung fibroblast viability, qHTS
Method in brief: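 Decrease in intracellular ATP, quantified by luciferase light output, reflects compound toxicity toward MRC5 cells exposed for 40 hr in complete culture medium. Concentration-response curves, scaled between DMSO and 100 uM tamoxifen, gave AC50 values.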

Structure (SMILES)	Potency [µM]
C=C(C)[C@H]1CC=C(C)C(=O)C1	> 92
C=CC(C)(O)CCC=C(C)C (stereo not given)	> 92
COS(C)(=O)=O	> 92

Experiment: Cell Viability - SK-N-SH (AID 435; calls by dose curve; note: potency is the fitted concentration of half-maximal effect)
Conditions: SK-N-SH neuroblastoma cell viability qHTS
Method in brief: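 qHTS cytotoxicity: CellTiter-Glo ATP luminescence after 40 h compound exposure of human neuroblastoma SK-N-SH cells at 37 °C. AC50 derived by Hill-equation fitting, with DMSO as basal and 100 uM tamoxifen as full inhibition.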

Structure (SMILES)	Potency [µM]
C=C(C)[C@H]1CC=C(C)C(=O)C1	> 92
C=CC(C)(O)CCC=C(C)C (stereo not given)	> 92
COS(C)(=O)=O	> 92

Experiment: NFAT Signaling Pathway (AID 444);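 note: carbachol stimulus at about its EC50 of 1 µM final; % is set by controls: 0 for no effect and ±100 for the full control effect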
Conditions: Jurkat NFAT-bla M1, carbachol, beta-lactamase ratio, 5 h; at 7.69 µM (top of the series) unless noted
Method in brief: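 Jurkat cells carrying an NFAT-driven β-lactamase reporter and co-transfected muscarinic M1 receptor were treated with compound plus carbachol (1 uM final, an EC50 level) for 5 h at 37 °C. CCF4 loading followed for 1 h at RT; 460/530 nm ratio gave %activity.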

Structure (SMILES)	activity change, negative = inhibition
COCCn1c(=O)c(C)nc2cnc(Nc3ccccc3)nc21	15.1%
COc1cccc(Cn2c(=O)cnc3cnc(N4CCN(C)CC4)nc32)c1	-19.9%
COc1ncc2nc(-c3cccs3)c(=O)n(C)c2n1	8.87%
Cc1ccccc1-c1ccc2ncnc(N3CCN(C)CC3)c2c1	-10.1%
COc1ccccc1-c1ccc2ncnc(Nc3ccccc3)c2c1	10.9%
COC(=O)C1=CO[C@@H](C)[C@H]2CN3CCc4c([nH]c5ccccc45)[C@@H]3C[C@H]12	-3.19% [at 17.2 µM] and -17.9% [at 17.2 µM]
N#Cc1ccccc1-c1ccc2ncnc(NCc3cccs3)c2c1	20.9%
COc1ccccc1CNc1ncnc2ccc(-c3cccc(C#N)c3)cc12	-8.04%
COc1ccccc1CNc1cc(-c2cccc(C#N)c2)ncn1	17.8%
Cc1nc2cnc(N3CCN(C)CC3)nc2n(C[C@H]2CCCO2)c1=O	-3.95%
CC(C)(S)[C@H](N)C(=O)O	8.46%
CC12CC[C@@H]3c4ccc(OS(=O)(=O)O)cc4CC[C@H]3C1CCC2=O (stereo not given in full)	-17.6% [at 17.2 µM]
COc1ccccc1-c1ccc2ncnc(NCCN3CCOCC3)c2c1	5.89%
C[C@@H]1CCC[C@H](C)N1NC(=O)c1ccc(Cl)c(S(N)(=O)=O)c1	2.78% [at 17.2 µM] and -21.9% [at 17.2 µM]
COc1cccc(Cn2c(=O)c(C)nc3cnc(Nc4cccc(OC)c4)nc32)c1	19%
Cc1cnc(CNc2ncnc3ccc(-c4ccccc4C(F)(F)F)cc23)cn1	-22.4%
CN1CCN(c2ccnc(-c3ccc(N(C)C)cc3)n2)CC1	6.45%

— PubChem BioAssay (NCATS)
